Test results from PubChem BioAssay (NCATS).
“And” between values parts separate entries of the source, which are not always exact repeats. Equal entries are not always repeated. Records with an inconclusive call do not appear. The source made the active and inactive calls. Calls follow the shape of the dose curve; as a rule, active = well fitted curve in the direction sought with a large enough effect; inconclusive = small, poorly fitted or top-dose-only effect, or another doubt; inactive = no such curve, though single readings can be large; an effect the other way counts as inactive or inconclusive.

Tests used:
[1] = biological target: Cellular tumor antigen p53 (Homo sapiens) (UniProt P04637); assay: Primary qHTS for small molecule compounds that upregulate eGFP-tagged delta133p53alpha (in N-terminal) cells. (AID 2060322); details: NCI-H358 eGFP-delta133p53alpha fluorescence, 24 h; activation: stronger effect = higher value; also: nearly all actives have a fitted effect of over 75% in size; also: potency is read from the fitted curve at half-maximal effect;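 as to activation: 0% = DMSO vehicle and 100% = reference activator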
Chain of Cellular tumor antigen p53 (Homo sapiens) (P04637 whole entry, looked up): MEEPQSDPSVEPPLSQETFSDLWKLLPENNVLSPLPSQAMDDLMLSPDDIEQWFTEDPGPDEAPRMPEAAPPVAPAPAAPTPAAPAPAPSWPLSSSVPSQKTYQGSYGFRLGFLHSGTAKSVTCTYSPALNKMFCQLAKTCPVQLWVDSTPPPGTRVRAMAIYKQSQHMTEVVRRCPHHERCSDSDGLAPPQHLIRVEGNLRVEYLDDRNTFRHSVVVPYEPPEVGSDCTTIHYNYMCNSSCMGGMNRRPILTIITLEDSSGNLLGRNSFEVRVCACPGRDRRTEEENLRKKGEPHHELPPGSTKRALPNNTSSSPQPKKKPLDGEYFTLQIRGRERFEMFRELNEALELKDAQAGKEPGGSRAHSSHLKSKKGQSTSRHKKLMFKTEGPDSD
Outline: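 NCI-H358 cells pre-induced 24 h with 10 ng/ml doxycycline to express N-terminal eGFP-delta133p53alpha, then dosed 24 h at 37C without doxycycline; fixed, Hoechst-stained, GFP intensity by laser scanning cytometry, normalized to DMSO (0%) and 57.5 uM 5-azacytidine (100%).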

[2] = biological target: Aldehyde dehydrogenase, mitochondrial (Homo sapiens) (UniProt P05091); assay: qHTS for Inhibitors of the Aldehyde Dehydrogenase Family (ALDH2) Primary screen (AID 2061308); details: ALDH2 enzyme inhibition qHTS, 1536-well; series mostly up to 56 µM;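 also: plate controls were vehicle for no effect and reference inhibitor for full effect; nearly all actives have a fitted effect of over 55% in size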
[3] = biological target: Retinaldehyde dehydrogenase 3 (Homo sapiens) (UniProt P47895); assay: qHTS for Inhibitors of the Aldehyde Dehydrogenase Family (ALDH1A3) Validation screen (AID 2061312); details: ALDH1A3 enzyme inhibition qHTS validation, fluorescence; series mostly up to 84.7 µM; also: % is scaled to controls: 0 for no effect and ±100 for the full control effect; nearly all actives have a fitted effect of over 45% in size
[4] = biological target: Retinaldehyde dehydrogenase 3 (Homo sapiens) (UniProt P47895); assay: qHTS for Inhibitors of the Aldehyde Dehydrogenase Family (ALDH1A3) Primary screen (AID 2061315); details: ALDH inhibition qHTS; series mostly up to 56 µM;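 also: plate controls were DMSO vehicle for no effect and reference inhibitor for full effect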

CCOC(CN1CCN(CC(C)C(=O)c2ccccc2)CC1)c1ccccc1 (centres undefined)
inactive: activation [1] -4.18% and 4.3% | Potency [2] | Potency [3] | Potency [4]

CCCCN1CCCC[C@H]1C(=O)Nc1c(C)cccc1C
inactive: activation [1] -18.6% and -5.25% | Potency [2] | Potency [3] | Potency [4]

O=C(Nc1ccccc1)Nc1ccc(-c2ccc(C(=O)C3CCCC3C(=O)O)cc2)cc1 (centres undefined)
inactive: activation [1] -6.21% | Potency [2] | Potency [3] | Potency [4]

O=C(c1cc2c(cc1F)OC(c1ccc(F)cc1)(c1ccc(Cl)cc1Cl)O2)N1CCOCC1 (centres undefined)
inactive: activation [1] -4.3% | Potency [2] | Potency [3] | Potency [4]

Cn1cc(S(=O)(=O)c2ccc(Cl)cc2)c2cccc(N3CCNCC3)c21
inactive: activation [1] 3.34% | Potency [2] | Potency [3] | Potency [4]

Nc1nc2c(ncn2[C@@H]2O[C@H](CO)[C@@H](O)[C@H]2O)c(=O)[nH]1
inactive: activation [1] -1.43% | Potency [2] | Potency [3] | Potency [4]

Cc1onc(-c2ccccc2)c1C(=O)N1CCN(c2ccc([N+](=O)[O-])cc2Cl)CC1
inactive: activation [1] -0.477% | Potency [2] | Potency [3] | Potency [4]

N#CC(c1ccnc(OCc2ccc(CN3CCOCC3)cc2)n1)c1nc2ccccc2s1 (centres undefined)
inactive: activation [1] 0.477% | Potency [2] | Potency [3] | Potency [4]

O=C(NCCN1CCN(c2cccc3c2OCCO3)CC1)c1ccc(F)cc1
inactive: activation [1] -9.07% | Potency [2] | Potency [3] | Potency [4]

O=C(Nc1ccn(Cc2ccc(O)cc2C(F)(F)F)n1)c1c(F)cccc1F
inactive: activation [1] -13.4% | Potency [2] | Potency [3] | Potency [4]

CC(OC1OCCN(Cc2n[nH]c(=O)[nH]2)C1c1ccc(F)cc1)c1cc(C(F)(F)F)cc(C(F)(F)F)c1 (centres undefined)
inactive: activation [1] 20.5% | Potency [2] | Potency [3] | Potency [4]

CC(C)C(=O)c1cn(CC(=O)COc2ccc(Oc3ccccc3)cc2)c2ccc(C(=O)O)cc12
inactive: activation [1] 6.68% | Potency [2] | Potency [3] | Potency [4]

CCOCCn1nc(CC)c2nc(N3CCC(C(=O)O)CC3)nc(Nc3cc(C)ccn3)c21
inactive: activation [1] 0% | Potency [2] | Potency [3] | Potency [4]

CN(C)c1ccnc2sc3c(=O)n(N4CCCCCC4)cnc3c12
inactive: activation [1] -18.1% | Potency [2] | Potency [3] | Potency [4]

COc1ccc(C(=O)n2c(C)c(Cc3cccc(O[C@@H](C)C(=O)O)c3)c3cc(OC(F)(F)F)ccc32)cc1
inactive: activation [1] -3.82% | Potency [2] | Potency [3] | Potency [4]

CCCC(C(=O)O)c1c(C)nc2ccc(Cl)cc2c1-c1ccccc1 (centres undefined)
inactive: activation [1] -1.91% | Potency [2] | Potency [3] | Potency [4]

CN[C@H](CNC(=O)N1CCC[C@@H]([C@@H](OCCNC(=O)OC)c2cccc(Cl)c2)C1)C[C@H]1CCCOC1
inactive: activation [1] 11.5% | Potency [2] | Potency [3] | Potency [4]

CC(=O)NC[C@H]1CN(c2ccc(N3CCSCC3)c(F)c2)C(=O)O1
inactive: activation [1] 0% | Potency [2] | Potency [3] | Potency [4]

Oc1ccc(-c2cnc3ccc(NCc4ccco4)nn23)cc1
active: Potency [1] 26.9 µM
inactive: Potency [2] | Potency [3] | Potency [4]

O=C(O)CC1CCC(c2ccc(NC(=O)c3nnc(Nc4ccc(F)c(F)c4)o3)cc2)CC1 (centres undefined)
inactive: activation [1] -0.955% | Potency [2] | Potency [3] | Potency [4]

FC(F)(F)c1nnc2c(Sc3ccccc3)nc3ccc(Cl)cc3n12
inactive: activation [1] 29.1% | Potency [2] | Potency [3] | Potency [4]

O=C(O)c1cc(N(Cc2ccc(C3CCCCC3)cc2)C(=O)c2ccc(Oc3ccccc3)cc2)ccc1O
inactive: activation [1] -2.86% | Potency [2] | Potency [3] | Potency [4]

Cc1ccc2[nH]c(=O)c(C3=NN(C(=O)CCC(=O)O)C(c4ccc(Br)cc4)C3)c(-c3ccccc3)c2c1 (centres undefined)
inactive: activation [1] -22.4% | Potency [2] | Potency [3] | Potency [4]

O=C(N[C@H](Cc1cscn1)C(=O)N[C@@H](CC1CCCCC1)[C@@H](O)[C@@H](O)C1CC1)c1nc2ccccc2[nH]1
inactive: activation [1] 5.25% | Potency [2] | Potency [3] | Potency [4]

CN(C)c1nc(Cc2ccc(NC(=O)c3ccc(C(F)(F)F)cc3)cc2)nc(N(C)C)c1CC(=O)O
inactive: activation [1] -14.6% and -1.43% | Potency [2] | Potency [3] | Potency [4]

COc1cc(Nc2nc3ccccc3nc2NS(=O)(=O)c2ccc(NC(=O)c3ccc(OC)c(C)c3)cc2)cc(OC)c1
inactive: activation [1] -18.6% | Potency [2] | Potency [3] | Potency [4]
